# From PubChem BioAssay
# The list is not random: actives were taken first. Their share in the collection is about 12%.
# L3MBTL1 block – L3MBTL1 (human) inhibition; AID 485360; AlphaScreen L3MBTL1–H3K9me1 peptide binding; Potency, µM (highest dose often 57.1 µM), usual class: inhibitors; actives 0.66% (n = 230,000); note: nearly all actives have a fitted effect of over 60% in size
# Target sequence (Q9Y468 whole entry, looked up): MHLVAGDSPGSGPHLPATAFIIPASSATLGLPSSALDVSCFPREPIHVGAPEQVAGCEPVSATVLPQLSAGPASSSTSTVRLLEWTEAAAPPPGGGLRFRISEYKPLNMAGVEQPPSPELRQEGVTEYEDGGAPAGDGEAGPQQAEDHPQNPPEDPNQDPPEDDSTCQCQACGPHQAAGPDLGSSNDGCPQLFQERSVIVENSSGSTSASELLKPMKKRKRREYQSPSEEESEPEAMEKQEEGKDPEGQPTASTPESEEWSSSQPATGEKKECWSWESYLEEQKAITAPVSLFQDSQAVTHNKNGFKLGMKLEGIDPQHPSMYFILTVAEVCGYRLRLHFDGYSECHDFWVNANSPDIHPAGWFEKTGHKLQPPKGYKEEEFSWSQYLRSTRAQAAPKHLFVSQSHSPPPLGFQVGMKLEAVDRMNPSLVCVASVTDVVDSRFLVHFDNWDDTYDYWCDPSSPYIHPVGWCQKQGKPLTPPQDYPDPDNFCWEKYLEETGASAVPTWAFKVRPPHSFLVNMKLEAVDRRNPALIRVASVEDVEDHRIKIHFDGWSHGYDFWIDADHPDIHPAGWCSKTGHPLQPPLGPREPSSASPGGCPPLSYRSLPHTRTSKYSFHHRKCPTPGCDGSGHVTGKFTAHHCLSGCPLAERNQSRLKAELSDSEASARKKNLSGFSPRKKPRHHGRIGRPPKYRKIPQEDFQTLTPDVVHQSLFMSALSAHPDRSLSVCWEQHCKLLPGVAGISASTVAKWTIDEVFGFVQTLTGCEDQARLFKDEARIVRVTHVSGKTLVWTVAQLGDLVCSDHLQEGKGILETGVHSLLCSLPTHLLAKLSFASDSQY
#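 AlphaScreen proximity signal between nickel-chelate acceptor and streptavidin donor beads (final 10 ug/mL) reports binding of 50 nM L3MBTL1 to 75 nM biotin-H3 K9me1 peptide; complex incubated with compounds 30 min at room temperature; cefsulodin titration as control.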
# G9a inh – G9a (human) methyltransferase inhibition; G9a H3K9 monomethylation, AlphaScreen, 2 h; Potency, µM (top dose mostly 102 µM), actives largely listed as inhibitors; actives 8.8% (n = 350,000); AID 504332; note: nearly all actives have a fitted effect of over 75% in size
#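 G9a (20 nM) preincubated 15 min RT with compounds, then 500 nM biotinylated H3K9 peptide and 20 uM SAM added; 2 h RT reaction. Monomethyl-H3K9 product detected by AlphaScreen with anti-H3K9me1 antibody, streptavidin donor and anti-rabbit IgG acceptor beads.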
# HP1b chromo inh – inhibitors of HP1-beta chromodomain binding to methylated histone tails | AlphaScreen HP1-beta / biotin-H3K9me3 peptide binding | Potency, µM (titrated, usually from 114 µM), actives largely listed as inhibitors | actives 0.56% (n = 390,000) | AID 540317; note: nearly all actives have a fitted effect of over 70% in size
#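 AlphaScreen: HP1-beta (50 nM) preformed 30 min with biotin-H3(1-18)K9me3 peptide (50 nM) in PBS pH 7.4, 0.01% Tween-20. Compound added for 30 min at RT, then streptavidin donor/nickel chelate acceptor beads (10 ug/mL) for 30 min.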
# BAZ2B block – BAZ2B (human) inhibition; AlphaScreen BAZ2B-H3K14Ac peptide displacement; actives 4.4% (n = 360,000); AID 504333; Q9UIF8; Potency, µM (titrated, usually from 114 µM), usual class: inhibitors; note: nearly all actives have a fitted effect of over 60% in size
#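 Protein-peptide AlphaScreen: BAZ2B 50 nM, b-H3K14Ac 50 nM, 1x PBS pH 7.4 + 0.01% Tween-20. Preincubation 30 min RT; cpd 30 min RT (top 110 uM); beads 20 min RT, light-protected.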
# Sfp PPTase inh – Sfp phosphopantetheinyl transferase inhibition. actives 3.5% (n = 310,000). Q9F4F7. Biochemical Sfp PPTase activity, qHTS. AID 1490. Potency, µM, usual class: inhibitors;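 note: the enzyme is Sfp with the accession as filed and its product quenches rhodamine fluorescence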
#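 Buffer: 50 mM Hepes-Na pH 7.6, 10 mM MgCl2, 0.01% Nonidet P-40, 0.01% BSA. Enzyme 15 nM, pre-exposed to compound 15 min; substrates then added and fluorescence change tracked over 30 min.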
# JMJD2A Tudor – JMJD2A Tudor domain (human) inhibition | O75164 | AlphaScreen JMJD2A-Tudor / H3K4me3 peptide binding | Potency, µM (titrated, usually from 114 µM), hits mostly inhibitors | actives 4.4% (n = 390,000) | AID 504339; note: nearly all actives have a fitted effect of over 50% in size
# A number is an active result; – = inactive; ? = inconclusive; · = no result shown; ! = not confirmed by another sample; [ ] = remark or other dose. Calls come from the whole dose curve; as a rule, active = well fitted curve in the direction sought with a large enough effect; inconclusive = small, poorly fitted or top-dose-only effect, or another doubt; inactive = no such curve, though single readings can be large; an effect the other way counts as inactive or inconclusive.
SMILES,L3MBTL1 block,G9a inh,HP1b chromo inh,BAZ2B block,Sfp PPTase inh,JMJD2A Tudor
CN1CCN(Cc2cc(C(C)(C)C)c(O)c(C(C)(C)C)c2)CC1,·,8.91µM,?,?,–,2.24µM
CCC(=O)Nc1ccc(C(=O)OCc2ccccc2Cl)cc1,·,–,–,–,–,–
CC[C@]12CCCN3CCC4(c5ccccc5NC4C(C(=O)O)C1)C32 (some centres undefined),·,·,·,·,–,·
CC(=O)c1c(C)n(Cc2ccccc2)c2ccc(O)cc12,–,–,–,–,–,–
CCOC(=O)CC(SP1(=S)OCC2(CCCCC2)CO1)C(=O)OCC (centres undefined),·,·,–,·,·,–
CCCCCc1cc(O)c2c(c1)OC(C)(C)C1CC=C(C)CC21 (centres undefined),·,–[12.7 µM],·,·,–,·
COc1ccc(-n2c(-c3ccccc3[N+](=O)[O-])nc3ccccc3c2=O)cc1,·,–,–,?,–,?
COc1ccc(CCN)cc1O,·,?,–,·,–,–
C[C@H]1CC[C@@H]2[C@@H](C)[C@H]3[C@H](C[C@H]4[C@@H]5CC=C6CC(O[C@@H]7O[C@H](CO)[C@H](O)[C@H](O[C@@H]8O[C@H](CO)[C@@H](O)[C@H](O)[C@H]8O)[C@H]7O[C@H]7O[C@@H](C)[C@H](O)[C@@H](O)[C@H]7O)CC[C@]6(C)[C@H]5CC[C@]34C)N2C1 (some centres undefined),·,?,·,·,–,·
Cc1o[nH]c(=O)c1C[C@H](N)C(=O)O,·,·,·,·,79µM!,·
NC(N)=Nc1ccc2[nH]c3c(c2c1)C[C@@]1(O)[C@H]2Cc4ccc(O)c5c4[C@@]1(CCN2CC1CC1)[C@H]3O5,–,1.26µM,?,25.1µM,·,3.55µM
CCN1CCN(Cc2cc(Br)cc(OC)c2O)CC1,–,?,–,–,–,–
CC1CCN(C(=O)c2ncn(C)c2C(=O)N2CCC(C)CC2)CC1,–,·,–,·,·,22µM
COc1ccc(NC(=S)NC(NC(=O)CF)C(Cl)(Cl)Cl)c([N+](=O)[O-])c1 (centres undefined),–,10µM,–,?,–,–
Cn1cccc1-c1cccnc1,·,–,·,·,–,·
O=C1NC(=O)N(c2ccc3c(c2)OCO3)C(=O)/C1=C\c1ccsc1,·,·,–,–,35µM,–
O=Cc1ccc(O)c(O)c1,–,?,–,56.2µM,31.6µM,22.4µM
COc1ccccc1N1CCN(Cc2ccccc2F)CC1,·,–[2.33 µM],?,44.7µM,–,6.31µM
Cn1c(O)c(C(c2ccccn2)c2c(O)n(C)c(=S)n(C)c2=O)c(=O)n(C)c1=S,–,4µM,–,5µM,?,4µM
O=c1[nH]c(=O)n(Cc2ccco2)c(O)c1/C=N/N1CCCCC1,?,20µM,–,–,–,–
COc1ccc(-n2[nH]c3c4c(ncc3c2=O)CCCCC4)cc1,·,?,·,·,–,·
COCC(C)OC(=O)c1c(N)n(Cc2ccco2)c2nc3ccccc3nc12 (centres undefined),·,–,–,–,32µM,–
COc1ccc(NC(=O)N2C[C@@H]3C[C@@H](C2)c2cccc(=O)n2C3)c(OC)c1,–,3.5µM,–,–,–,–
N#Cc1ccc(NC(=O)CN2CCN(C(=O)c3cccs3)CC2)cc1Cl,–,40µM,–,–,·,–
CN1CCN(S(=O)(=O)c2ccc(C3CCCCC3)cc2)CC1,–,8.9µM,–,–,·,89µM
SMILES,L3MBTL1 block,G9a inh,HP1b chromo inh,BAZ2B block,Sfp PPTase inh,JMJD2A Tudor
CCC1(O)C(=O)OCc2c1cc1n(c2=O)Cc2cc3cc(O)ccc3nc2-1 (centres undefined),·,·,–,·,·,?
CC(=O)OCC(=O)[C@@H]1CC[C@H]2[C@H]3CC[C@H]4C[C@@H](O)CC[C@]4(C)[C@@H]3C(=O)C[C@@]12C,·,–[5.15 µM],·,·,?,·
O=C1NC(=O)N(c2ccccc2)C(=O)/C1=C/c1ccc(Sc2ccccc2)o1,–,10µM,–,50µM,22µM,56µM
OC(c1ccc(Cl)cc1)(c1cncnc1)c1ccccc1Cl (centres undefined),·,·,·,·,–,·
COc1cc2c3cc1Oc1cc(ccc1O)C[C@@H]1c4c(cc(OC)c(O)c4Oc4cccc(c4)C[C@H]3N(C)CC2)CC[N+]1(C)C,·,–[21.5 µM],·,·,–,·
Cc1ccc(CC2C(=O)N(C)C(=O)N(C)C2=O)s1,–,7.9µM,–,–,35µM,–
CC(=O)CC(c1ccccc1[N+](=O)[O-])c1c(O)c2ccccc2oc1=O (centres undefined),–,50µM,–,–,–,–
CC(C)(O)C1O[C@H]2CC[C@@]3(C)[C@@](O)(CC[C@H]4Cc5c([nH]c6ccccc56)[C@@]43C)C2=CC1=O (some centres undefined),·,–,·,·,–,·
OC[C@@H]1CCCN2CCCC[C@@H]12,·,·,·,·,–,·
C/C=C1\C[N@@+]2(C)CC[C@@]34C(=C(C=O)[C@H]1C[C@H]32)Nc1ccccc14,·,?,·,·,35µM,·
COc1ccc(CCNCc2ccc(SC)cc2)cc1,–,·,–,–,–,–
CCCn1c(C)c(C(=O)c2cccc3ccccc23)c2ccccc21,–,–,–,–,–,–
CCN(CC)P(=O)(Nc1ccc([N+](=O)[O-])cc1)c1c(C)nn(CCC#N)c1NC(=O)c1ccc(Cl)cc1Cl (centres undefined),·,–,–,?,–,–
O=[N+]([O-])c1ccc(F)c([N+](=O)[O-])c1,·,?,·,·,–,·
CN1CCN(c2ccc([N+](=O)[O-])c(N3CCCCC3)c2)CC1,–,56µM,–,?,–,–
COc1ccc(Br)cc1CNCCc1ccc2c(c1)OCO2,·,·,?,·,·,25µM
Cc1cc(N(C)C)ccc1N=Nc1ccc(N)cc1,·,·,45µM,·,·,20µM
CCC(C)n1c(O)c(C(c2ccccn2)c2c(O)n(C(C)CC)c(=S)[nH]c2=O)c(=O)[nH]c1=S (centres undefined),–,11µM,–,35µM,50µM,?
CCCCC(CC)COCCCN=Cc1c(O)[nH]c(=S)[nH]c1=O (centres undefined),·,?,–,–,?,–
CC(C)=CC1C(C(=O)OCc2coc(Cc3ccccc3)c2)C1(C)C (centres undefined),·,–[12.7 µM],·,·,–,·
COc1ccccc1-n1c(O)c(/C=N/NC(=S)Nc2ccccc2)c(=O)[nH]c1=S,–,·,–,?,10µM,?
CN1C(=O)/C(=C\N2CCc3ccccc32)C(=O)NC1=S,–,?,–,–,35.5µM,?
Cc1cccnc1NC1=NCC(C)S1 (centres undefined),–,3.98µM,–,–,–,–[11.4 µM]
C/C1=C\[C@@H](C)C/C=C/[C@H]2[C@@H]3O[C@]3(C)[C@@H](C)[C@H]3[C@H](Cc4c[nH]c5ccccc45)NC(=O)[C@]32C(=O)/C=C/C(=O)[C@@H]1O,?,–,–,?,13µM,–
Cn1cccc1/C=C1\C(=O)NC(=O)N(Cc2ccccc2Cl)C1=O,·,45µM,–,·,–,?
SMILES,L3MBTL1 block,G9a inh,HP1b chromo inh,BAZ2B block,Sfp PPTase inh,JMJD2A Tudor
O=C(N/N=C/c1c(O)n(Cc2ccc(F)cc2)c(=O)[nH]c1=O)c1ccccc1O,–,45µM,–,?,–,?
C[N+]1(CC(O)c2ccccc2)CCCCCC1 (centres undefined),–,50µM,–,79µM,–,–
CC(C)C[C@H](NC(=O)[C@H](Cc1ccccc1)NC(=O)CNC(=O)CNC(=O)[C@@H](N)Cc1ccc(O)cc1)C(=O)N[C@@H](CCCN=C(N)N)C(=O)N[C@@H](CCCCN)C(=O)N[C@@H](Cc1ccc(O)cc1)C(=O)N1CCC[C@H]1C(=O)N[C@@H](CCCCN)C(=O)O,·,–,·,·,–,·
O=C1N=C(N2CCCCC2)SC1=C1CCCCC1,·,25.1µM,–,–,–,–
NCC(O)c1cccc(O)c1 (centres undefined),·,–[12.7 µM],·,·,–,·
C=CCOc1ccc(CC2C(=O)N(C)C(=O)N(C)C2=O)cc1,–,–[12.7 µM],–,–,–,–
CCC1OC2(C)C(O)C(/C=C/C=C/C=C/c3oc(=O)cc(OC)c3C)OC1(C)C2OC(C)=O (centres undefined),·,·,·,·,–,·
